14-3-3 Bad inh = inhibitors of 14-3-3 zeta/Bad binding, primary screen, biochemical, TR-FRET, bovine 14-3-3 zeta; 14-3-3 protein zeta/delta (Bos taurus), P63103; TR-FRET 14-3-3zeta/Dy647-pBad peptide displacement, 1 h; inhibition, % at 21.7 µM; 220,000 tested, 0.71% active;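 active = inhibition above about 70%, limit read from the data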;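 note: 0% = full 14-3-3 plus peptide FRET controls and 100% = background without 14-3-3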
MCL1 BIM primary = inhibitors of MCL1 binding to BIM-BH3, primary screen, biochemical, fluorescence polarization | GST-MCL1 / FITC-Bim-BH3 fluorescence polarization | AID 2057, 2009 | Induced myeloid leukemia cell differentiation protein Mcl-1 (Homo sapiens), Q07820 | inhibition, % at 10.9 µM | 320,000 tested, 0.68% active;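 active = inhibition above the mean inhibition of all tested compounds plus 3 SD, set per campaign, cut at about 40% in these data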;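 note: 0% = DMSO wells and 100% = unlabeled Bim-BH3 peptide control; higher means more loss of mP so more displacement of Bim peptide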
Target sequence (Q07820 whole entry, looked up): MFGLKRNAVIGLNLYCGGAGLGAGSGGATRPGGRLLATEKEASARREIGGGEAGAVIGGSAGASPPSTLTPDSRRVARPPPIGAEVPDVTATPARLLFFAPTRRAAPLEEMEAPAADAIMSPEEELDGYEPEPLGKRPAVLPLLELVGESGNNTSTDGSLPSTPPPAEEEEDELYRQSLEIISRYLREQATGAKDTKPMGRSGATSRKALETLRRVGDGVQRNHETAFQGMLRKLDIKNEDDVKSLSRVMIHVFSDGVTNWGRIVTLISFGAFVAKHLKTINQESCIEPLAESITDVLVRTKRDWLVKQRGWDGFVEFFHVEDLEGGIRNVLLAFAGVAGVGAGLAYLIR
Mcl1 Noxa PPI = Mcl-1/Noxa binding inhibitors, primary screen, biochemical, TR-FRET, 1536-well. 220,000 tested, 1.5% active. Induced myeloid leukemia cell differentiation protein Mcl-1 (Homo sapiens), Q07820. inhibition, % at 21.7 µM. TR-FRET Mcl-1/Noxa peptide binding, 2 h;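 active = compounds that cut the protein-peptide binding signal by more than 50% relative to plate controls in a single-dose test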;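 note: His-tagged Mcl-1 with rhodamine Noxa BH3 peptide and terbium anti-His antibody; 0% = Mcl-1 plus Noxa peptide wells and 100% = peptide-only wells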
eIF4E 4G PPI = eIF4E–eIF4G protein interaction inhibitors, primary screen, biochemical, uHTS, TR-FRET, eIF4GI fragment; AID 782, 2007; TR-FRET eIF4E-eIF4GI(517-606) binding, 2 h; Eukaryotic translation initiation factor 4E (Mus musculus) + Eukaryotic translation …; inhibition, % at 21.7 µM; 220,000 tested, 0.37% active;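 active = inhibition above about 30%, limit read from the data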;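 note: 0% = full FRET control wells and 100% = background wells lacking eIF4GI fragment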
Mcl-1 Bim block = inhibitors of Bim peptide binding to Mcl-1, primary screen, biochemical, bead-based flow cytometry, multiplex; Bim peptide-Mcl-1 binding; 190,000 tested, 0.1% active; Induced myeloid leukemia cell differentiation protein Mcl-1 (Homo sapiens), Q07820; AID 1009, 2008; inhibition, % at 10 µM; in the data active = inhibition above about 40%;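 note: 0% = no compound tracer wells and 100% = peptide blocker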
Mcl1-Bid inh = Mcl-1/Bid binding inhibitors, primary screen, biochemical, TR-FRET, 1536-well | Induced myeloid leukemia cell differentiation protein Mcl-1 (Homo sapiens), Q07820 | TR-FRET Mcl-1/Bid-Dy647 peptide binding | inhibition, % at 21.7 µM | 220,000 tested, 0.97% active;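 active = compounds that cut the binding signal by more than half at the single screening dose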;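 note: His-tagged Mcl-1 with europium anti-His antibody binding Bid BH3 peptide; 0% = Mcl-1 plus peptide wells and 100% = peptide-only wells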
* marks the source's active call; other numbers are inactive results; . = no result given; [ ] = another dose, or the depositor's remark. Most compounds without a hit are left out; they make up all but 2.6% or so of the library.

SMILES | 14-3-3 Bad inh | MCL1 BIM primary | Mcl1 Noxa PPI | eIF4E 4G PPI | Mcl-1 Bim block | Mcl1-Bid inh
Cn1cc(Br)c(C(=O)Nc2c(F)c(F)c(F)c(F)c2F)n1 | -14 | -2 | 5 | -1 | -3 | -20
CC(=O)N/N=C/c1cc(C)n(-c2ccc(Br)cc2)c1C | -3 | -2 | 12 | -1 | 0 | -47
CC(=O)Nc1ccc(S(=O)(=O)N2CCC(C(=O)N[C@@H](C)C(=O)NC3CCCC3)CC2)cc1 | . | 3 | . | . | . | .
CCn1cc(C(=O)NCCCOC(C)C)c(=O)c2cc(S(=O)(=O)N3CCOCC3)ccc21 | . | 7 | . | . | . | .
CCC(C)NCCC(=O)Nc1ccc(Cl)c(S(=O)(=O)Nc2ccc(Cl)cc2)c1 (configuration not stated) | -4 | 2 | 29 | 2 | -1 | 7
Cc1occc1-c1nnc(SCC(=O)NC2CCC(C)CC2)o1 (configuration not stated) | . | 0 | . | . | . | .
O=C(N/N=C/c1cccc(O)c1)c1ccc(NC(=O)c2cccc([N+](=O)[O-])c2)cc1 | -11 | -7 | 60* | -1 | 0 | -3
O=C(COc1ccccc1-c1ccccc1)N/N=C/c1cccc2ccccc12 | -7 | 1 | 9 | 3 | -5 | -6
CCc1ccc(OCC(=O)Nc2ccc3oc(=O)ccc3c2)cc1 | . | -1 | . | . | . | .
Nc1nn2c(-c3ccccc3)cc(=O)[nH]c2c1N=Nc1ccc(Br)cc1 | 18 | . | 92* | 13 | 1 | 36
CC1=CC(=O)C=C(C)C1=NOC(=O)c1cccc([N+](=O)[O-])c1 | -7 | 6 | 53* | -1 | -3 | -10
COc1cc(/C=N/Nc2ccc(S(N)(=O)=O)cc2[N+](=O)[O-])cc(OC)c1O | 1 | 22 | 48 | 0 | . | 3
O=C(NC1CCCCC1)c1sc(=S)n2c1[nH]c(=O)c1ccccc12 | 19 | 18 | 76* | 3 | -1 | 30
Cc1ccc(C)c(S(=O)(=O)N2CCN(CC(=O)N3CCc4ccccc4C3)CC2)c1 | 86*[fluorescence artefact?] | 2 | 7 | 11 | 0 | 62*
O=C(COC(=O)Cn1cnc2ccccc21)Nc1cc2c(cc1Cl)C(=O)c1ccccc1C2=O | 41 | 14 | 54* | 15 | 0 | 0
CCc1ccc(NC(=O)C(=O)NCCOc2ccccc2Cl)cc1 | -3 | 3 | 4 | -1 | 0 | -5
O=C(O)c1ccc(Nc2nc(-c3cc4ccccc4oc3=O)cs2)cc1O | 40 | . | 97* | 1 | 0 | -87
Cc1ccc(Nc2c([N+](=O)[O-])c(=O)n(C)c3ccccc23)cc1C | 3 | 7 | 24 | 1 | -2 | 4
COc1ccc(C(=O)O/N=C/c2ccc(S(=O)(=O)c3ccc(Cl)cc3)nc2)cc1 | . | -7 | . | . | . | .
Cc1ccc(/C=C2\SC(=S)N(Cc3ccccc3)C2=O)o1 | -2 | 16 | 90* | 8 | 6 | -29
Oc1ccc(N2CCN(c3nc(-c4cccs4)nc4ccccc34)CC2)cc1 | 6 | 44* | 94* | 1 | . | -42
CCOC(=O)c1c(C)[nH]c(C(=O)COC(=O)c2cnc(C)cn2)c1C | 80* | -10 | -4 | 1 | -3 | -18
